# Compound activity deposited in PubChem by National Center for Advancing Translational Sciences (NCATS).
# Rows were chosen to be rich in hits. Some 2.9% of all compounds tested hit in one or more screens of this group.
# D3 ag – activates the human D3 dopamine receptor; hit rate 0.58% among 410,000; D3R DiscoveRx beta-arrestin cells, luminescence, 90 min; max activation, %; AID 652048; in the data active = max activation above about 30%; also: 0% is about no effect
# Target sequence (P35462 whole entry, looked up): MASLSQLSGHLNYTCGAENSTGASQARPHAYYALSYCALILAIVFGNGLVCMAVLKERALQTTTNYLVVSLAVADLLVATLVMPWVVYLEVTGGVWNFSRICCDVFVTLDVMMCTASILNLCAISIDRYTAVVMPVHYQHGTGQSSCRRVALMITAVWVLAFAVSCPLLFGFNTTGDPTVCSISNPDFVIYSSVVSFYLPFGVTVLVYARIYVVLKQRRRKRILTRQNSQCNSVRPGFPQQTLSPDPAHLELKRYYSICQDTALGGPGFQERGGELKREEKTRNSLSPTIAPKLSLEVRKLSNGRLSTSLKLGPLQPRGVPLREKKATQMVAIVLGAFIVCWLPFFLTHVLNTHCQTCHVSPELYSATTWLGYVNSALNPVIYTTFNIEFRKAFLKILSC
#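 Agonist-mode cell screen: cells plated at 1500/well and incubated overnight at 37 °C, then exposed to library compounds for 90 min at 37 °C. Detection reagent was added for 30–60 min at room temperature, and luminescence was read.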
# DRD3 antagonist – blocks the human D3 dopamine receptor; P35462; D3R cells, DiscoveRx beta-arrestin luminescence, antagonist mode; hits give low values; max response, negative = inhibition, %; hit rate 2.5% among 360,000; in the data active = max response below about -50%; inconclusive = no clear call, values can overlap the other calls; also: % is scaled to controls: 0 for no effect and ±100 for the full control effect
#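 Cells plated overnight at 1500 cells/well, then exposed to library compounds with dopamine controls for 90 minutes at 37 degrees C. DiscoveRx reagent added for 30–60 minutes at room temperature; luminescence read, quantitative HTS format.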
# TRPML1 blocker – blocks the human TRPML1 channel | Q9GZU1 | AID 624415 | activity change, negative = inhibition, % (no concentration beside the values) | hit rate 0.02% among 390,000 | TRPML1-inducible cells, Ca2+ dye fluorescence, FDSS; hits give low values; inhibition of EC80 agonist-evoked calcium signal; in the data active = activity change below about -50%; inconclusive = between about -30% and that limit;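 also: stimulus is agonist 54-4 at its EC80 concentration; % is scaled to controls: 0 for no effect and ±100 for the full control effect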
#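 Calcium fluorescence in TRPML1-DL cells induced overnight with Tet: a 110 s read after compound pin addition, then a 110 s antagonist read after challenge with 54-4 at 4 uM final (EC80).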
# TRPML1 ag – human mucolipin-1 channel agonism | Q9GZU1 | TRPML1-expressing cells, Ca2+ dye fluorescence, FDSS | activation, % (no concentration beside the values) | hit rate 0.12% among 410,000 | AID 624414; in the data active = activation above about 50%; inconclusive = mostly about 30% to 49%; also: 0% is about no effect
#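 Tet-induced TRPML1-DL cells, 1,500 per well, cultured overnight, were loaded with a no-wash Ca2+ dye for 45–90 min. Calcium fluorescence was recorded on the FDSS for 110 s after compound addition, before the EC80 agonist (4 uM 54-4) was added.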
# Active calls of the source: *; ? = inconclusive; nt = not tested or not shown; ! = not confirmed by another sample.
SMILES,D3 ag,DRD3 antagonist,TRPML1 blocker,TRPML1 ag
O=C(CSc1nccn1Cc1ccc(F)cc1)Nc1ccc2c(c1)OCCO2,-6.9,nt,19.1,3.1
O=C(Nc1nnc(S(=O)(=O)N2CCOCC2)s1)c1ccc(F)cc1,3.9,-3.2,-14.8,-0.1
C=C[C@@H]1c2ccccc2N(S(=O)(=O)c2ccc(C)cc2)[C@H](c2ccccc2)C1(C#N)C#N,5.6,15.2,-20.9,62.7*!
COc1cccc(NC(=O)C2(C)CCN2C(=O)CCc2ccc(Cl)cc2Cl)c1 (stereo not given),-5.0,-60.4*,53.4,-0.4
CCn1c(=O)n(CC)c2cc(S(N)(=O)=O)c(C)cc21,-5.7,-16.9,-18.4,-0.2
Cc1cccc(-c2cc3nc4c(c(N5CCOCC5)n3n2)CCCC4)c1,11.0,16.9,18.3,6.4
COc1ccc(OCCOCCN2CCc3ccccc3C2)cc1,-9.2,-50.7*,18.4,-0.2
Cc1ccccc1-n1c(C)nnc1SC(C)C(=O)NCc1ccco1 (stereo not given),nt,nt,nt,-0.9
CCOc1cc(CNCc2ccccn2)ccc1OCC(=O)NC1CCCCC1,-23.2,-88.9*,-1.6,-0.3
COc1ccc(C2C(Oc3ccccc3C)C(=O)N2Cc2ccc(F)cc2)cc1OC (stereo not given),-11.4,-68.6*,16.7,1.1
CC(NC(=O)Cn1ncc(Cl)c(Cl)c1=O)C12CC3CC(CC(C3)C1)C2 (stereo not given),-13.6,-76.7*,13.2,0.0
COc1ccc(OCC(=O)Nc2ccc3nn(-c4ccc(OC)cc4)nc3c2)cc1,62.2*,nt,-27.0,0.4
CCC1OC(=O)C[C@@H](O)[C@H](C)[C@@H](O[C@@H]2O[C@H](C)C[C@H](N(C)C)[C@H]2O)[C@@H](CC=O)C[C@@H](C)C(=O)/C=C/[C@]2(C)OC2C1C (stereo not given in full),-9.2,nt,nt,nt
CS/C(=C\[N+](=O)[O-])Nc1ccc(Cl)cc1,-16.3,-83.7*,-5.6,-0.4
Cc1cc(N2C(=O)CC(N3CCN(c4ccc(C(=O)c5cccs5)cc4)CC3)C2=O)no1 (stereo not given),3.4,-52.1*,-2.1,0.3
CSCC(=O)N1CCCC(N2CCN(c3cccc(C(F)(F)F)c3)CC2)C1 (stereo not given),-6.1,4.8,nt,nt
CC(C)(C)NC(=S)N/N=C/c1c(Cl)cccc1Cl,-14.6,2.0,4.9,-0.7
Nc1nc2[nH]cc(CCc3ccc(C(=O)N[C@@H](CCC(=O)O)C(=O)O)cc3)c2c(=O)[nH]1,-4.1,nt,nt,-0.5
C[C@@H]1Cc2c(O)c(O)cc(O)c2C(=O)O1,28.0,-9.2,nt,nt
CN=C(NC)NCc1ccccc1,2.0,nt,nt,nt
CCCCCCCCCCCCCCCC(=O)OCCC1CCN(CCCN2c3ccccc3Sc3ccc(S(=O)(=O)N(C)C)cc32)CC1,-22.8,nt,nt,nt
O=C(CCN1CCN(c2ccc(F)cc2)CC1)Nc1ccc(F)cc1,-20.9,-81.5*,8.1,0.3
NC1=NC(=O)CC(C(=O)NCc2ccccc2)S1 (stereo not given),-1.6,7.1,-21.7,2.2
CCC(C)NCCCOc1ccc(C)cc1OC (stereo not given),-7.8,?,25.7,-0.3
CC1=NN(c2nc(-c3ccc(C)cc3)cs2)C(=O)C1N=Nc1cccc(O)c1 (stereo not given),-8.7,3.7,-1.1,0.2
SMILES,D3 ag,DRD3 antagonist,TRPML1 blocker,TRPML1 ag
Cc1cc(C)c(/C=C/c2onc(C)c2S(=O)(=O)N2CCC(C(=O)N(C)Cc3ccccc3)CC2)c(C)c1,5.1,nt,14.1,0.3
COc1cccc(C(c2nnnn2C2CCCC2)N2CCN(C/C=C/c3ccccc3)CC2)c1OC (stereo not given),-21.9,-96.3*,11.8,5.8
O=C(CSc1oc(-c2ccccc2)nc1S(=O)(=O)c1ccccc1)c1ccccc1,53.3*,nt,65.2,0.6
COCCCNCCCCOc1c(Cl)cc(C)cc1Br,-9.9,-76.9*,17.9,-0.9
CCCOCc1ccc(O)c2ncccc12,-11.9,-71.3*,-5.1,0.0
COc1ccc(OC)c(NC(=O)Cn2c(=O)c3cccn3c3ccccc32)c1,7.3,nt,-24.9,2.0
COC(=O)CN(c1ccccc1)S(=O)(=O)c1ccc(F)cc1,-0.5,-20.5,-2.6,-1.4
CCCNC(=O)C1(C)CCCN(Cc2csc3ccccc23)C1 (stereo not given),-10.1,-52.9*,nt,-0.2
Cc1ccc(CN(C)C(=O)c2cccc(S(=O)(=O)N3CCc4ccccc43)c2)cc1,-19.2,-52.4*,13.3,1.0
CC1=C(c2ccc(F)cc2)S(=O)(=O)N=C1N1CCC(C(=O)NCCc2cccc(C)c2)CC1,0.7,nt,20.1,4.1
O=C(O)c1ccccc1C(=O)N1CCN(c2cccc(Cl)c2)CC1,-18.2,-54.6*,8.7,0.0
Cc1ccc(SCCN2CCN(Cc3ccccc3)CC2)cc1,-17.7,?,12.6,0.1
CCc1cccc(NC(=O)Cn2nc3c4cc(F)ccc4n(Cc4cccc(C)c4)cc-3c2=O)c1,4.1,nt,-11.9,1.2
O=C(Nc1ccc(Cl)cc1Cl)c1cc(S(=O)(=O)NCc2ccc3c(c2)OCO3)ccc1F,0.4,nt,-2.8,3.3
Cc1ccc(S(=O)(=O)Nc2cc(C(=O)NCCN(C)C)ccc2N2CCCCC2)cc1,-20.4,-64.0*,7.9,-0.2
O=C(NC(c1ccc(-c2ccccc2)cc1)c1cnccn1)C1CCN(Cc2ccc3c(c2)OCO3)CC1 (stereo not given),-9.4,-65.8*,nt,4.5
CCCCn1nnc(NC(=O)c2ccc(-c3cccc(Cl)c3)o2)n1,-3.9,-86.2*,25.7,2.8
O=C(Cn1ncc(Cl)c(Cl)c1=O)NC(=O)NC1CCCCC1,-13.1,-68.1*,-19.7,1.2
O=C1N=c2ccccc2=C1c1c(O)n(-c2cccc(F)c2)[nH]c1=O,-10.7,?,-12.8,0.4
CCCCNc1cc(NC(C)=O)cc2cc(OC)c(OC)cc12,53.3*,-74.9*,0.1,-0.2
O=CNc1ccc(/C=C/c2ccnc3ccccc23)cc1,nt,nt,nt,-0.5
CCc1ccc(CN(Cc2ccco2)c2cnc(S(C)(=O)=O)nc2C(=O)Nc2c(C)cccc2C)cc1,9.7,nt,4.4,2.1
COc1ccccc1/C=C/c1ccnc2ccccc12,nt,nt,nt,-1.0
COc1ccc(C(=O)COC(=O)c2cccc(-n3cnnn3)c2)c(OC)c1,36.4*,8.9,-8.6,2.2
CCCCNC(=O)/C=C1\Sc2ccccc2NC1=O,2.1,-1.0,0.1,-0.3
SMILES,D3 ag,DRD3 antagonist,TRPML1 blocker,TRPML1 ag
O=C(NC(c1ccc(-c2ccccc2)cc1)c1cnccn1)C1CCN(Cc2ccc(Cl)c(Cl)c2)CC1 (stereo not given),-13.5,-57.4*,nt,0.7
COc1cccc(OC)c1OCC(O)CN1CCN(c2ccccc2F)CC1 (stereo not given),27.8,-56.9*,-14.1,1.2
NCCCN(Cc1ccccc1)c1ccc(Br)cn1,nt,nt,nt,0.0
COc1cccc(N2CC(NC(=O)CCCc3ccccc3)CC2=O)c1 (stereo not given),-3.2,nt,-12.2,-0.9
CCN(CC)CCCN(C(=O)c1ccco1)c1nc(-c2ccc(Cl)cc2)cs1,-17.7,-50.3*,7.4,-0.6
COC(=O)c1ccc(Cl)cc1N(Cc1c(F)cccc1Cl)S(C)(=O)=O,-15.2,-9.3,-6.3,107.9*
O=C(Nc1ccc(F)cc1)c1ccc(CN2CCc3ccccc3C2)cc1,-8.3,0.0,5.0,-0.4
CCCC(=O)Nc1cccc(OCc2cc(=O)n3cccc(C)c3n2)c1,-4.7,nt,35.7,-0.1
